In the supplement of paper PMC10338343:
± gives the standard deviation. The full ranking holds about 6,600 sequences; the median of “pre-steady-state target cleavage rate” is about 0.07, and the highest 2% start at about 0.72. This excerpt belongs to a sample that is enriched for the highest values.

tested on: MIWI (PIWIL1) piRISC loaded with Kctd7 piRNA (30 nt); experiment: pre-steady-state target cleavage rate (min^-1); MIWI and MILI are mouse PIWI proteins and EfPiwi is from a freshwater sponge; tags in brackets are library labels; higher = faster piRNA-guided slicing of the target; conditions: guide: Kctd7 piRNA 5'p-UGUUAAUCUCUCAGAGAAGGUGACAGUGAU; auxiliary factor: 500 nM mouse GTSF1
Outline: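 A transcribed, DNA-blocked target RNA library […] was incubated at 33 °C for 0–8 or 0–960 min with 1 nM active affinity-purified piRISC carrying one synthetic guide, in HEPES–potassium acetate buffer with or without 500 nM GTSF1 partner protein. Uncleaved targets were then sequenced and normalised to depth and to weakly complementary targets. Data from three trials were pooled, with k3 capped at 0.0001 min^-1, and a burst-and-steady-state fit yielded the pre-steady-state cleavage rate.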
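Further: 1 nM active piRISC with 0.1 nM target library at 33 °C single turnover.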

| Sequence | pre-steady-state target cleavage rate |
| --- | --- |
| UAGUGACAGUCCUUCUCUGAGAGUAUUAACA | 0.0116 ± 0.0023 |
| AUACACUGUCACCUUCUCUGAGAGAUUAACA | 0.752 ± 0.05 |
| UUACACUGUCACCUUCUCUGAGAGAUUAACA | 0.769 ± 0.044 |
| UAGAAUGUCACCUUCUCUGAGAGAUUAACA | 0.652 ± 0.038 |
| UUCAGCUGUCACCUUCUCUGAGAGAUUAACA | 0.681 ± 0.037 |
| AUGACUGUCACCUUCUCUGUGAGAUUAACA | 0.278 ± 0.013 |
| UUGACUGUCACGUUCUCUGAGAGAUUAACA | 0.711 ± 0.037 |
| AUCACGUGUCACCUUCUCUGAGAGAUUAACA | 0.63 ± 0.03 |
| UAGUGACUGACCUUCUCUGAGAGAUUAACA | 0.363 ± 0.037 |
| UAGUGACAGUCCUUCUCUGAGAGAUUAAACA | 0.0368 ± 0.0052 |
| UACGCUGUCACCUUCUCUGAGAGAUUAACA | 0.745 ± 0.038 |
| UUUACUGUCACCUUCUCUGAGAGAUUAACA | 0.708 ± 0.026 |
| AUCACUGUCACCAUCUCUGUGAGAUUAACA | 0.259 ± 0.021 |
| UAGUGACACACCUUCUCUGAGUGAAUAACA | 0.00377 ± 0.0036 |
| UAGUCUGGUCACCUUCUCUGAGAGAUUAACA | 0.749 ± 0.046 |
| UUCACUGUCACCUUCUCUCAGAGAUUUACA | 0.0958 ± 0.015 |
| AUCACUUGUCACCUUCUCUGAGAGAUUAACA | 0.754 ± 0.12 |
| UAGACUCUCACCUUCUCUGAGAGAUUUUGA | 0.0479 ± 0.011 |
| UUCAUCUGUCACCUUCUCUGAGAGAUUAACA | 0.706 ± 0.03 |
| AUCACUGUAACCUUCUCUGAGAGAUUAACA | 0.651 ± 0.03 |
| UUGACUGUCACCUUCUCUGAGAGAUUAACA | 0.777 ± 0.042 |
| UUCACAGUCACCUUCUGUGAGAGAUUAACA | 0.363 ± 0.035 |
| AUCACUAGUCACCUUCUCUGAGAGAUUAACA | 0.724 ± 0.04 |
| UAGACUGCACCUUCUCUGAGAGAUUAACA | 0.698 ± 0.046 |
| UUCUCUGUCACGUUCUCUGAGAGAUUAACA | 0.564 ± 0.026 |

| Sequence | pre-steady-state target cleavage rate |
| --- | --- |
| UUCACUGUCUCCUUCUCUGAGAGAUUAUCA | 0.231 ± 0.035 |
| UAGUCUGUCACCUUGUCUGAGAGAUUUACA | 0.25 ± 0.045 |
| ACCACUGUCACCUUCUCUGAGAGAUUAACA | 0.715 ± 0.039 |
| UUCACUCAGACCUUCUCUGAGAGAUUAUGA | 0.0052 ± 0.0036 |
| UAGACUGUACCUUCUCUGAGAGAUUAACA | 0.572 ± 0.044 |
| UAGACUAUCACCUUCUCUGAGAGAUUAACA | 0.56 ± 0.026 |
| AUGAGUGUCACCUUCUCUGAGAGAUUAACA | 0.706 ± 0.032 |
| UAGUGUGUCACCUUCUCUGAGAGAUUAUCA | 0.219 ± 0.026 |
| UUCACUGGCACCUUCUCUGAGAGAUUAACA | 0.728 ± 0.15 |
| AUCAUCUGUCACCUUCUCUGAGAGAUUAACA | 0.74 ± 0.035 |
| UUCACUGUCUGCUUCUCUGAGAGAUUAACA | 0.639 ± 0.038 |
| UAGACUGUCACUUUCUCUGAGAGAUUAACA | 0.8 ± 0.043 |
| AUCACUGUCACCUUGUCUGAGAGUUUAACA | 0.745 ± 0.15 |
| UUCACUGUCACCUUCUCUGUGAGAUUAUCA | 0.106 ± 0.025 |
| UAGUGACUCACCAUCUCUGAGAGUUUAACA | 0.173 ± 0.035 |
| AACACUGUCACCUUCUCUGAGAGAUAUUGA | 0.0742 ± 0.021 |
| AUGUCUGUCACCUUCUCUGAGAGAUUAACA | 0.604 ± 0.024 |
| UUCACUGUCAACCUUCUCUGAGAGAUUAACA | 0.271 ± 0.019 |
| UUCACUGUCACCGUUCUCUGAGAGAUUAACA | 0.729 ± 0.032 |
| UUCUCUGUCACCUUCUCUGAGAGAUAUUGA | 0.0992 ± 0.024 |
| UACACUGUCACCUUCUCUGAGACAUUUUGA | 0.00497 ± 0.0047 |
| AUCACUGUCACCUUUCUCUGAGAGAUUAACA | 0.599 ± 0.034 |
| UAGUGACAGUCCUUCCUCUGAGAGAUUAACA | 0.27 ± 0.027 |
| UACACUGAGACCUUCUCUGAGAGAUAUUGA | 0.0195 ± 0.0074 |
| UAGACUGUCACCUUUUCUGAGAGAUUAACA | 0.732 ± 0.034 |

| Sequence | pre-steady-state target cleavage rate |
| --- | --- |
| UACACAGUCACGUUCUCUGAGAGAUUAACA | 0.679 ± 0.035 |
| UACACUGACACCUUCUCUGAGAGUUUAACA | 0.904 ± 0.3 |
| UAGUGACAGACCUUCUCUGAGAGACUAACA | 0.0225 ± 0.0061 |
| UACAGUGUCAGCUUCUCUGAGAGAUUAACA | 0.622 ± 0.028 |
| UAGACUGUCACCUUCUCUGAGAGAUAAUCA | 0.0918 ± 0.018 |
| UAGUGAGUCACCUUCUCUGAGAGAAUAUCA | 0.124 ± 0.041 |
| AUCACUGUCACCUUCUCUCUGAGAUUAACA | 0.0402 ± 0.0095 |
| UUCACUAGUCACCUUCUCUGAGAGAUUAACA | 0.708 ± 0.032 |
| AUCACUGUUCACCUUCUCUGAGAGAUUAACA | 0.79 ± 0.046 |
| UAGUGACUGCACCUUCUCUGAGAGAUUAACA | 0.77 ± 0.05 |
| UAGUGUGUCACCUUCUCUGAGACAUUUACA | 0.028 ± 0.0097 |
| UAGUGUGUCACCUUCUCUGAGAGAGUAACA | 0.394 ± 0.046 |
| AUCACUGUCACCUUCACUGAGUGAUUAACA | 0.0332 ± 0.007 |
| UUCACUGUCACCAUCUCUGUGAGAUUAACA | 0.215 ± 0.015 |
| UUCACUGUUCACCUUCUCUGAGAGAUUAACA | 0.633 ± 0.036 |
| UUCACGUCACCUUCUCUGAGAGAUUAACA | 0.702 ± 0.03 |
| UAGACUGUCACCGUUCUCUGAGAGAUUAACA | 0.625 ± 0.041 |
| UAGUGACUCACCUUCUCUGAGAGAAUAAGA | 0.02 ± 0.0073 |
| UACACUGUCACCUUCUCUGAGGGAUUAACA | 0.611 ± 0.033 |
| AGCACUGUCACCUUCUCUGAGAGAUUAACA | 0.765 ± 0.044 |
| UAGUGACUCUGCUUCUCUGAGAGAUUAACA | 0.00843 ± 0.0019 |
| UUCACAGUCACCAUCUCUGAGAGAUUAACA | 0.747 ± 0.039 |
| UUCACUGUCACCUAGUCUGAGAGAUUUUGA | 0.111 ± 0.03 |
